# Among all 31,000 sequences or so, about 1,400 (4.5%) were called active. Many of the other results were omitted from the sample, so actives are more common in it than they were. A number with no mark means an inactive call.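 The calls were made as follows: active = median seed-adjusted z-score above 1 or below -1; inactive = the rest.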
# Assay: Novel Modifiers of Survival Motor Neuron (SMN) Protein: Gene Identification via Genome-wide siRNA Screen;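 also: luminescence tracks full-length SMN protein made from the SMN2 reporter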
# Settings: HEK293T SMN2-luciferase reporter, siRNA knockdown, 72 h; actives lie on both sides
# In short: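 Luciferase signal, proportional to full-length SMN made from an SMN2 cDNA reporter in stable HEK293T cells, was read 72 h after siRNA reverse transfection. Values were expressed as MAD scores after non-targeting-control normalization and log10 conversion; seed analysis flagged off-targets.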
row,Sequence,median seed-adjusted z-score
1,GCUGAUACCUUCUACCGUATT against GDPD2,-0.0868
2,CAAUGGAACUUUAGAUUAUTT against PCDHA11,0.582
3,CCCACUAAAUUUUCGGAAATT against ATAD2,-0.246
4,CCGGCUACCUGAUCGUGUATT against PITPNM1,-0.203
5,GUCUCGCUGUGAUAGAUCATT against ELN,-0.149
6,AGAUCAUGACUUGUGCUGATT against SEZ6L2,-0.331
7,CCCUCUCACUUGAAGAUCATT against HYAL1,-0.163
8,GGAACAGGCUAUCAGAACATT against TTC8,0
9,GGACUAAACUACCUCCAAATT against KCNE3,-1.33 (active)
10,GGAAGGACUGCGAACCUUATT against POLM,-1.55 (active)
11,GGGUACCGAGGAUCGCUUUTT against LAMA5,0.229
12,CGACCUUCAAAGUUAACAATT against CLIP1,0.853
13,GGAUGAUAUUCUAUCCUUUTT against IPO13,0.612
14,CAAGUACAAUACUAACUGUTT against ZNF280C,0.336
15,GGAGCACAGAGGCUCAGAATT against TNFRSF13B,0.152
16,CAUACGGACUGUACCUUUATT against PSMC5,-1.06 (active)
17,GGAGUGUGAUGAUUCGUGATT against DGKK,0
18,GCUCGGAUAUGCUCCAGGATT against TMPRSS5,1.25 (active)
19,GCCUAUUAUGGACAACAAUTT against IKZF2,0.514
20,AGAUGUACGAGGAAAAGUATT against WNK4,0.385
21,GUGGAACAAUUGUAACAGATT against ETF1,-1.12 (active)
22,CAUCGAGGGUCAUACUAUUTT against POLR2A,-3.81 (active)

row,Sequence,median seed-adjusted z-score
1,GCCUCUAUUUGAUAAGCGATT against NAP1L1,0.263
2,GCUGAUGACUGUCGUUAUATT against TBX3,0
3,GCAUGAGUAUCUAUGACGATT against ATP5C1,-0.0179
4,GGACCACGAUGAUCAUUGATT against CRMP1,-0.354
5,CCUGGAUUACAUCUACUUATT against EPHB6,-0.0275
6,GCGAGAAUCUGUUAGUAAATT against PANK3,-0.185
7,CAUCUGAAGUGGUUAAGCATT against SLC25A26,0.0213
8,UAACCGAUUUGAUAUGAAUTT against ANKRA2,1.26 (active)
9,CUAAUAACAGGGUACAGUATT against ZNF238,-0.491
10,CCGAGUAGCUGAAAUUGUUTT against BCL2L14,-0.859
11,GCAUGAUGGAUGUUGAUCATT against CCT5,0
12,GGUCUACUUCUACUACAAUTT against UTY,-0.538
13,CAAGAACGUGUACAAGUUUTT against RPN2,-0.217
14,CUGUUUGACUUCAUCGAGATT against COPG,0.175
15,GAUGAACCCUGGAACUUCATT against ZNF354B,0.393
16,CAAUAAGGCUCAUGCACAATT against GNAQ,-1.23 (active)
17,ACAUCGCCCUUAUUGCUAUTT against FOXS1,0
18,GGAUAACUUCUCCUUGUCATT against PRM3,0.249
19,CAGCUGCAAUUCUAGCUAATT against RETSAT,-1.7 (active)
20,CACUAGGAAUCACACCGUUTT against TINAG,0.374
21,AACUGAACAUAGCAGAAUUTT against ZNF85,-1.01 (active)
22,CCGAUCAAGUGAACAUAGATT against AKAP4,0.116

row,Sequence,median seed-adjusted z-score
1,GGUUUGUGAAAGCAUAUAATT against FMNL2,0.293
2,GAUAUAUCCGAAACCAGUATT against PDGFD,0.366
3,CCUCAGCUUUUACAGCAAATT against RAD23A,-1.13 (active)
4,GCAGUGUAAUGGUAUCCGATT against VLDLR,0.0487
5,UCACUGAUGUACUACCUAUTT against RPUSD4,-0.0264
6,AGACGGUCCUCUUUCGACATT against LOC442229,0.183
7,GAAACUUCCUAAGUCGAAATT against FAM57A,0.0434
8,CAGUCGGAUCCAGAGCUGATT against GCHFR,-0.559
9,GGACGACCACGGCUACAUUTT against CRYAA,-1.03 (active)
10,GAAUAUUCCUAUAGUGAUATT against MYOZ2,0.315
11,GGAUAAUGAUGACGGGAGATT against SYT9,0.0419
12,AGCUCAUAGCUGACCCAGATT against ZC3H3,-0.622
13,CCACUGACAAGGUCCACGATT against MRGPRD,-0.484
14,GGAUUAUAGUGUCACCUAUTT against CPD,-0.198
15,CUUGUGUUCUGAGAAUACATT against KRT83,1.15 (active)
16,CCAACAAGGUAGACCCAUUTT against PSMC5,-1.06 (active)
17,CAGCUUACAAUACAUCAAATT against ZNF7,0
18,GGACGAGAAAAACUGCUCATT against CORIN,-0.0274
19,GGGCUUUGAUAGGAAUGCATT against UBE2K,0.497
20,CGAAUGUCACCAUAUAUAATT against IL1RL1,-0.286
21,CUAUGGACCAGUCAAAUAATT against NDUFB7,-0.379
22,CAGUGAAGAUAAAAUUCAATT against CRIP3,1.7 (active)

row,Sequence,median seed-adjusted z-score
1,AGAGAAUCUCGAGGAUAUATT against ZNF74,1.17 (active)
2,GGCCCGAGCUGAUUGACUATT against ACTN1,0
3,GGAAAGCAAUAAAAGUUAUTT against TAAR6,-0.124
4,CACCUACUCUGACAACCAATT against HSPA1L,-1.27 (active)
5,GUACAAUACAAACACUUAATT against ORC4L,-0.286
6,CAACAACUAUGACCCAGGATT against CHRNE,0.349
7,GCAACCCACCAAUAACUAATT against ADAM29,0.904
8,AUAUCAGGCUGGUUUACAATT against PLA2G15,0
9,GCACUGUCUUUGUAUCUGATT against SFXN2,0.365
10,GAAUCCUCAAUGUGGAUGATT against HPCA,0.12
11,ACACGGCAUUAAAAAGCUATT against JRK,-0.624
12,UGACAUCCGUGACCUCUAATT against LHX9,0.157
13,GCAAAAAGAGCGAUCAGAATT against CNDP1,0.203
14,AGCUCUACAUUGGCGAUGATT against DUPD1,-0.406
15,GCAUCAACAAUAUCCGGGATT against FARSA,-0.158
16,GGUAUGGAUUUAACAGUCATT against DHODH,-0.422
17,GAAAAUCUAUCAGAACAUUTT against RAB14,-0.0567
18,GGUGGUCCAUGAAAAAGCATT against SOD1,-0.8
19,GGAGUUAUAUUUAGUGAUATT against ABCA10,-0.104
20,GGCUCUCGUAUGUAACGUATT against USP24,0.101
21,GGACAAACACGGACAGUAUTT against EPHB4,-0.143
22,GGACCUACACUUUUCUCUUTT against FAM53B,-0.00535

row,Sequence,median seed-adjusted z-score
1,CAAGUCCCAUUGAUCCUGATT against HLF,0.0548
2,UCAGUAUCUUGGUCCUGUATT against CALCB,0
3,AGGUGAUGCAGGACAGAAATT against COL18A1,-0.441
4,CAGAUGCGGUUUAAACAGATT against TBC1D9B,-0.906
5,GGAUGUGGGUUUACUCUUUTT against SLC1A5,-0.104
6,CGAGGACACUCAAACGGAUTT against TAF7L,-0.14
7,CACUGGAUUUGAGAGGUUATT against ABHD7,-0.301
8,CAUUGGAAUUCUUUCAAUATT against APTX,-0.131
9,GGAAAGUUGUGGGUCUAAUTT against SERPINA7,0.0925
10,GCAUAUGGUUCUGAAGAUATT against GTF2E1,1.76 (active)
11,GUUCCAUCCUGAUUCAAAUTT against PIGM,1.36 (active)
12,AGACAAUGAUCAUAGACAATT against IDH3B,-0.642
13,CGGAGGUGACUGACAGAUATT against CAMKV,-0.193
14,CCCUCACUAUCACGGUUAATT against ATP6V1B2,0.24
15,GCAGCAUAUUAUAGACAAATT against ZBTB37,-0.219
16,CCAAUGCAGUGAUUACCGUTT against HSPA1L,-1.27 (active)
17,GCUAUAUCAGGAUGAGAUATT against ATG5,-0.0597
18,GCGAGAGUCUGCAUAGGUATT against GRIN2D,-0.135
19,GCAGCAACCUUGUCAUCCATT against ZNF692,0.556
20,CGACAAUCUAACUUCCGUATT against CYTH3,0.196
